Measured values as given in PubChem BioAssay (Tox21).
Records with an inconclusive call do not appear. Calls of active or inactive are those of the source. Unless noted, the call rests on the fitted dose curve; in most records, active means well fitted curve in the direction sought with a large enough effect in the repeat runs; inconclusive means weak or mixed curves; inactive means no such curve, though single readings can be large; an effect the other way counts as inactive or inconclusive.

Legend:
[1] = target: Bile acid receptor (Homo sapiens) (UniProt Q96RI1); test: qHTS assay to identify small molecule agonists of the farnesoid-X-receptor (FXR) signaling pathway (AID 743220; active means well fitted activation curve with a large enough effect in the signal ratio in the repeat runs, not every such curve was filed as active; the % refers to the signal ratio)
Procedure, shortened: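 FXR-UAS-bla HEK 293T cells carrying a UAS-driven beta-lactamase reporter were plated for 5 h at 37C/5% CO2, then exposed to DMSO-dissolved Tox21 10K compounds for 16 h at 37C. A LiveBLAzer B/G FRET substrate was loaded for 2 h at room temperature before fluorescence reading.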

[2] = target: Vitamin D3 receptor (Homo sapiens) (UniProt P11473); test: qHTS assay to identify small molecule agonists of the vitamin D receptor (VDR) signaling pathway (AID 743222; calls by dose curve)
Procedure, shortened: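 Following 4 h attachment at 37C, VDR-bla cells (2,000 per well) received DMSO-dissolved compounds or controls. After 16 h incubation, LiveBLAzer B/G FRET substrate was added and fluorescence read 2 h later at room temperature.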

[3] = qHTS assay to identify small molecule agonists of the vitamin D receptor (VDR) signaling pathway - cell viability counter screen (AID 743224); further: series mostly up to about 63 µM; nearly all actives have a fitted effect of over 50% in size
Procedure, shortened: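 In parallel with the bla FRET readout, cytotoxicity toward VDR-bla cells after 16 h compound exposure was assessed by CellTiter-Glo, with luminescence recorded after a 30 min room-temperature incubation.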

[4] = qHTS assay to identify small molecule antagonists of the vitamin D receptor (VDR) signaling pathway - cell viability counter screen (AID 743225); further: nearly all actives have a fitted effect of over 50% in size
Procedure, shortened: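 Cytotoxicity toward the VDR-bla HEK 293T line was scored by ATP-based CellTiter-Glo luminescence, read in the wells already used for the beta-lactamase readout after 16 h compound treatment under 3 nM 1-alpha,25-dihydroxyvitamin D3 stimulation.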

[5] = qHTS assay to identify small molecule agonists of the NFkB signaling pathway (AID 1159509; active means well fitted curve in the direction sought with a large enough effect in the signal ratio in the repeat runs, not every such curve was filed as active; the % refers to the signal ratio; further: series mostly up to about 61 µM)
Procedure, shortened: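 Pathway activation was measured in ME-180 cells stably expressing beta-lactamase under NF-kB response element control. Substrate cleavage was read as the 460/530 nm emission shift after 5 hr compound incubation.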

[6] = qHTS assay to identify small molecule agonists of the NFkB signaling pathway - cell viability counter screen (AID 1159515; calls by dose curve; further: series mostly up to about 61 µM; nearly all actives have a fitted effect of over 55% in size)
Procedure, shortened: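 Plate 2,000 NFkB-bla ME-180 cells/well; incubate overnight. Add compounds, 5 hr at 37 C. Add FRET substrate, 1.5 hr RT. Add CellTiter-Glo, 30 min RT; read luminescence.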

[7] = qHTS assay to identify small molecule agonists of the endoplasmic reticulum stress response signaling pathway (AID 1159516; active means well fitted activation curve with a large enough effect in the signal ratio in the repeat runs, not every such curve was filed as active; the % refers to the signal ratio)
Procedure, shortened: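 Beta-lactamase expression from the ER stress response element in HeLa reporter cells is quantified with the LiveBLAzer B/G FRET substrate, read at 405 nm excitation after 2 hr at room temperature, following 5 hr compound treatment at 37 C.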

[8] = qHTS assay to identify small molecule agonists of the endoplasmic reticulum stress response signaling pathway - cell viability counter screen (AID 1159517; calls by dose curve; further: series mostly up to about 61 µM; nearly all actives have a fitted effect of over 50% in size)
Procedure, shortened: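 In parallel with the ESRE reporter read, cytotoxicity was scored by CellTiter-Glo luminescence (30 min, room temperature) on HeLa ESRE-bla cells dosed for 5 hr.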

[9] = qHTS assay to identify small molecule antagonists of the retinoid-related orphan receptor gamma (ROR-gamma) signaling pathway - cell viability counter screen (AID 1159520); further: nearly all actives have a fitted effect of over 50% in size
Procedure, shortened: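 Tet-on ROR gamma CHO cells were given compounds for 2 hr, then doxycycline hyclate at 1 uM final, and incubated 16 hr at 37 C. Viability was measured as ATP content by CellTiter-Glo luminescence.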

[10] = qHTS assay to identify small molecule agonists of the AP-1 signaling pathway - cell viability counter screen (AID 1159525; calls by dose curve; further: nearly all actives have a fitted effect of over 55% in size)
Procedure, shortened: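 Same-well cytotoxicity counter screen of the Tox21 10K library in ME-180 cells. The readout is ATP-dependent luminescence after 5 h compound treatment. Data are normalised to DMSO and tetra n-octyl ammonium bromide controls.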

[11] = qHTS assay to identify small molecule agonists of the peroxisome proliferator-activated receptor delta (PPARd) signaling pathway - cell viability counter screen (AID 743211); further: nearly all actives have a fitted effect of over 55% in size
Procedure, shortened: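 Multiplexed format: after the 2 h room-temperature LiveBLAzer B/G FRET step, CellTiter-Glo was added to the same wells. Luminescence after 30 min gave cell viability; compound exposure was 17 h at 37C.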

[12] = target: Bile acid receptor (Homo sapiens) (UniProt Q96RI1); test: qHTS assay to identify small molecule antagonists of the farnesoid-X-receptor (FXR) signaling pathway (AID 743217; active means well fitted inhibition curve with a large enough effect in the signal ratio in the repeat runs, not every such curve was filed as active; the % refers to the signal ratio)
Procedure, shortened: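 FRET fluorescence after 2 h room-temperature LiveBLAzer loading gives the readout. Prior step: FXR-bla HEK 293T cells, seeded and incubated 5 h, received test compounds plus 50 uM final CDCA for 16 h at 37 °C.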

[13] = qHTS assay to identify small molecule agonists of the farnesoid-X-receptor (FXR) signaling pathway - cell viability counter screen (AID 743218); further: nearly all actives have a fitted effect of over 45% in size
Procedure, shortened: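 Readout: CellTiter-Glo luminescence, 30 min RT, multiplexed after the FXR-bla FRET reading. HEK 293T FXR-UAS-bla cells received compound 5 h post-plating and were incubated 16 h at 37 C.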

[14] = qHTS assay to identify small molecule antagonists of the farnesoid-X-receptor (FXR) signaling pathway - cell viability counter screen (AID 743221; active means well fitted cell-killing curve with a large enough effect in the repeat runs, not every such curve was filed as active; further: nearly all actives have a fitted effect of over 50% in size)
Procedure, shortened: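 CellTiter-Glo, 30 min RT, luminescence; same wells as the LiveBLAzer FRET read. Cells: FXR-UAS-bla HEK 293T. Treatment: compound with chenodeoxycholic acid 50 uM final, 16 h at 37 C.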

[15] = qHTS assay to identify small molecule antagonists of the peroxisome proliferator-activated receptor delta (PPARd) signaling pathway - cell viability counter screen (AID 743213); further: nearly all actives have a fitted effect of over 50% in size
Procedure, shortened: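 HEK293H PPARd UAS-bla cells, 5 h pre-incubation, compound + L165041 300 nM final, 17 h 37 C; B/G FRET substrate 2 h RT; then CellTiter-Glo 30 min RT, luminescence.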

[16] = target: Peroxisome proliferator-activated receptor delta (Homo sapiens) (UniProt Q03181); test: qHTS assay to identify small molecule antagonists of the peroxisome proliferator-activated receptor delta (PPARd) signaling pathway (AID 743215; active means well fitted inhibition curve with a large enough effect in the signal ratio in the repeat runs, not every such curve was filed as active; the % refers to the signal ratio;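 further: cells stimulated with agonist L165041 at 300 nM final during compound exposure; series mostly up to about 62 µM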)
Procedure, shortened: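 Fluorescence from cleaved LiveBLAzer B/G FRET substrate (2 h, room temperature) reports PPARd-driven beta-lactamase in HEK293H UAS-bla cells. Cells had been treated 17 h at 37 C with compound plus 300 nM final L165041.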

[17] = target: Vitamin D3 receptor (Homo sapiens) (UniProt P11473); test: qHTS assay to identify small molecule antagonists of the vitamin D receptor (VDR) signaling pathway (AID 743223; active means well fitted inhibition curve with a large enough effect in the signal ratio in the repeat runs, not every such curve was filed as active; the % refers to the signal ratio)
Procedure, shortened: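 After VDR-bla cells are plated and left 4 h at 37C, DMSO-dissolved compounds and 3 nM (final) calcitriol agonist are added. Incubation continues 16 h at 37C; FRET beta-lactamase substrate then develops 2 h at room temperature.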

[18] = qHTS assay to identify small molecule agonists of the AP-1 signaling pathway (AID 1159526; calls by dose curve)
[19] = target: Peroxisome proliferator-activated receptor delta (Homo sapiens) (UniProt Q03181); test: qHTS assay to identify small molecule agonists of the peroxisome proliferator-activated receptor delta (PPARd) signaling pathway (AID 743212; calls by dose curve)
Procedure, shortened: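 Tox21 library screened in GeneBLAzer PPARd UAS-bla HEK293H cells. After compound treatment at 37 C, a FRET-based beta-lactamase substrate was applied for 2 h and fluorescence recorded.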

[20] = target: Nuclear receptor ROR-gamma (Homo sapiens) (UniProt P51449); test: qHTS assay to identify small molecule antagonists of the retinoid-related orphan receptor gamma (ROR-gamma) signaling pathway (AID 1159521)
Procedure, shortened: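 Readout: ONE-Glo luciferase luminescence, 30 min at room temperature. System: Tet-on RORγ CHO, RORE-LUC. Sequence: compound 2 h, doxycycline 1 uM final, 16 h at 37 C.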

Measured: Potency

Chain of Peroxisome proliferator-activated receptor delta (Homo sapiens) (Q03181 whole entry, looked up): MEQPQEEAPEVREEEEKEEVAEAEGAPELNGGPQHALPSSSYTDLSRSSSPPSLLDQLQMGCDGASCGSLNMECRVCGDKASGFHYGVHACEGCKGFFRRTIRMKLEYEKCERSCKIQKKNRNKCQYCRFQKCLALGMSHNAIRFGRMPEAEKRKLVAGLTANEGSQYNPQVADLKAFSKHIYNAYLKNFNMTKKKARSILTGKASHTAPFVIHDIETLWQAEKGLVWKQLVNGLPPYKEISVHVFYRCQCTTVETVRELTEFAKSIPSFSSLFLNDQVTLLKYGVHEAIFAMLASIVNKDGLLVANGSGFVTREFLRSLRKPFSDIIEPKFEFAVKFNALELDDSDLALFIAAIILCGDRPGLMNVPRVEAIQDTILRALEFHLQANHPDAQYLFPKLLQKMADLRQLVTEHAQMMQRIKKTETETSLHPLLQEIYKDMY
Chain of Bile acid receptor (Homo sapiens) (Q96RI1 whole entry, looked up): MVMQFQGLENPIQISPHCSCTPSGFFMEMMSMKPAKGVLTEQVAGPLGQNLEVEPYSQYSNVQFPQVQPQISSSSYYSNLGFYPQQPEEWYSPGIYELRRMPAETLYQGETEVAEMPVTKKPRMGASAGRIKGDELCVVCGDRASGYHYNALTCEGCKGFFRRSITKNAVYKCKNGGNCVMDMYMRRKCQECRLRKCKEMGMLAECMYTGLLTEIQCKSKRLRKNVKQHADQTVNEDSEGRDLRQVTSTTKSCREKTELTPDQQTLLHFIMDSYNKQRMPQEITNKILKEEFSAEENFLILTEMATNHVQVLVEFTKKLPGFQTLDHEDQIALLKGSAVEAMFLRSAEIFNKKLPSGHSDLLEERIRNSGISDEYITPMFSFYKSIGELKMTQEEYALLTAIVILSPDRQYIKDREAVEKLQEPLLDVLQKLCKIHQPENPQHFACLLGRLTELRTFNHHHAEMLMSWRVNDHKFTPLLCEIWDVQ
Chain of Vitamin D3 receptor (Homo sapiens) (P11473 whole entry, looked up): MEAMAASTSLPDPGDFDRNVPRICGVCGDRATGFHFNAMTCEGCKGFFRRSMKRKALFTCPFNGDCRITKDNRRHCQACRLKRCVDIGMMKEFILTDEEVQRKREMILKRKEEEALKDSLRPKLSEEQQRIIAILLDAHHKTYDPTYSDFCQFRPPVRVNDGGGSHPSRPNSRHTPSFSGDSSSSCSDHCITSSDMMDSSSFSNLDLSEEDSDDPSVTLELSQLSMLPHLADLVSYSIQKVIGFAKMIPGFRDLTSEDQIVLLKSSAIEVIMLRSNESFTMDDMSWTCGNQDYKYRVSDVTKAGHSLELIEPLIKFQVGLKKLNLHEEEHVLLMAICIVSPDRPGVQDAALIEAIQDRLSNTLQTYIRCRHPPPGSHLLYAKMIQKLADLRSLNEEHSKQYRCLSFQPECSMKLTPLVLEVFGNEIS

COC(=O)Nc1nc2ccc(C(=O)c3cccs3)cc2[nH]1
inactive: [1] | [2] | [3] | [4] | [5] | [6] | [7] | [8] | [9] | [10]

CC1CC(=O)NN=C1c1ccc(NCC(C)(C)NCC(O)COc2cc(Cl)ccc2C#N)cc1 (configuration not stated)
not listed: [15] | [16] | [17] | [18] | [19] | [20]
inactive: all other assays above

CCC(C(=O)OCCN(CC)CC)c1ccccc1 (configuration not stated)
not listed: [1] | [12] | [18] | [19] | [20]
inactive: all other assays above

Cc1cc(OI)c(C(C)C)cc1-c1cc(C(C)C)c(OI)cc1C
not listed: [1] | [2] | [16] | [17] | [18] | [19] | [20]
inactive: all other assays above

O=C(O)c1cccc(O)c1
not listed: [2] | [15] | [16] | [17] | [19] | [20]
inactive: all other assays above

CCc1c2c(nc3ccc(OC(=O)N4CCC(N5CCCCC5)CC4)cc13)-c1cc3c(c(=O)n1C2)COC(=O)[C@]3(O)CC
inactive: [11] | [19] | [13] | [1] | [14] | [5] | [6] | [7] | [8] | [9] | [10]

CSc1ccc(Oc2ccc(S(N)(=O)=O)cc2CN(C)C)cc1C
inactive: [15] | [1] | [2] | [5] | [6] | [7] | [8] | [9] | [10] | [18]

CC(=O)[C@H]1CC[C@H]2[C@@H]3C[C@H](C)C4=CC(=O)CC[C@]4(C)[C@H]3[C@@H](O)C[C@]12C
not listed: [16] | [18] | [20]
inactive: all other assays above

CN1C(=O)CC(C)(c2ccccc2)C1=O (configuration not stated)
not listed: [1] | [12] | [16] | [18] | [20]
inactive: all other assays above

CO/N=C1\CN(c2nc3c(cc2F)c(=O)c(C(=O)O)cn3C2CC2)CC1CN (configuration not stated)
not listed: [2] | [17] | [18] | [19] | [20]
inactive: all other assays above

CCc1cccc(N(C)C(N)=Nc2cccc3ccccc23)c1
not listed: [1] | [3] | [12] | [16] | [18] | [19] | [20]
inactive: all other assays above

Cc1ccc(Nc2nccc(N(C)c3ccc4c(C)n(C)nc4c3)n2)cc1S(N)(=O)=O
not listed: [1] | [12] | [15] | [16] | [19] | [20]
inactive: all other assays above

C[C@]12CCC(=O)C=C1C=C[C@@H]1[C@@H]2CC[C@@]2(C)[C@H]1CC[C@@]21CCC(=O)O1
not listed: [1] | [2] | [12] | [13] | [17] | [18] | [20]
inactive: all other assays above

O=C(CCCN1CCC(O)(c2ccc(Br)cc2)CC1)c1ccc(F)cc1
not listed: [1] | [11] | [12] | [13] | [14] | [20]
inactive: all other assays above

CCCCC(=O)O[C@]1(C(=O)CO)[C@@H](C)C[C@H]2[C@@H]3CCC4=CC(=O)C=C[C@]4(C)[C@@]3(F)[C@@H](O)C[C@@]21C
active: [20] 30.6 µM
not listed: [1] | [3] | [9] | [12] | [15] | [18]
inactive: all other assays above
